Assay results reported in article PMC12136788.
Numbering of substitutions follows the chain as printed. The full ranking holds about 5,800 sequences; the median of “enrichment r” is about 0.68, and the highest 2% start at about 11. Shown is part of a subset that was picked to be rich in the highest values.

T1: UNK ZnF1-6 (called full-length) (human, UniProt Q9C0B0 30-357)
T1 sequence: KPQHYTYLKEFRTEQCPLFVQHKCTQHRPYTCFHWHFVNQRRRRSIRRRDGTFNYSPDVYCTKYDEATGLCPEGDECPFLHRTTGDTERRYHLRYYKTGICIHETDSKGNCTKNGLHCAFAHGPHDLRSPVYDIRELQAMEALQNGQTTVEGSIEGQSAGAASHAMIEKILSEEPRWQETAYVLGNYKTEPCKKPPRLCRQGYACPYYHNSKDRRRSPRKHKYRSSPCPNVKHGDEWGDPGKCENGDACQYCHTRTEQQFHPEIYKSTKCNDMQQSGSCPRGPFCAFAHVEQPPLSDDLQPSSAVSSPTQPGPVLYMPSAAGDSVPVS

B1: chr8:144773268:144774605:-|CDS|ENSG00000196378|control|control|control (ssRNA)
RNA: GGGAGUUCUACAGUCCGACGAUCCACCAGAGGAUUCACACUGGGGAGAAACCCUACAAGUGUGGGGAGUGUGGGAAGCACUUUAGCGCCUACUCUUCCCUGAUUUAUCACCAGAGAAUCCACACCGGAGAGAAACCCUAUAAACAACAGAGGAUUGAGCAUCA
B2: chr7:123692404:123692516:-|CDS|ENSG00000106299|unk|total|mutant (ssRNA)
RNA: GGGAGUUCUACAGUCCGACGAUCCCUGCCUUCUGAUGGGGACCAUCAGGUUCCAACUACUGCAGGAAACAAAGCAGCUCUUUCCGAUCAAAUCCGAGAGGGUGCUCAGCUAAAAAAAGUGGAGCAGAACAGUCGGCCAGUGUCCAACAGAGGAUUGAGCAUCA
B3: chr2:32377587:32377702:+|CDS|ENSG00000115760|unk|FALSE|unique (ssRNA)
RNA: GGGAGUUCUACAGUCCGACGAUCGGUGAAAUGUCAGUAUAUCUCUGCUGUGGAUAAAGUUAUAUUUGUGGAUGAUUAUGCAGUAGGGUGUAGGAAGGACCUUAAUGGAAUCUUGUUGUUAGACACUGCUCUGCAAACUCCAGUCAACAGAGGAUUGAGCAUCA
B4: chr15:69268886:69268987:+|CDS|ENSG00000138604|unk|total|mutant (ssRNA)
RNA: GGGAGUUCUACAGUCCGACGAUCGGAGUUAAAGCUGUGUUUAUGAAUAAACAUGACUGGUAUGAAGAAUAUCCAACCACACCCCGCUCUUUUGUUUUAAAUGGCUUUAUGUAUUCUUUAAUUGGGCUGUAUGACUUAAAAGAACAACAGAGGAUUGAGCAUCA
B5: ENSG00000107863:be:win_3351|CDS|ENSG00000107863|bound_else_gene|NA|bound_elsewhere_windowed (ssRNA)
RNA: GGGAGUUCUACAGUCCGACGAUCAAAAGACAAAGGCACAUGGAGAAAAGGCAUUCCAAGUAUCAUGAGAAAGACAUUUGAGAAAAAGCCAACUGCUACAGGAACUUUCGGCGUCCGACUAGAUGACUGCCCACCAGCUCAUACCAACAGAGGAUUGAGCAUCA
B6: chr10:92030311:92030412:+|3pUTR|ENSG00000095564|unk|FALSE|unique (ssRNA)
RNA: GGGAGUUCUACAGUCCGACGAUCAUAUAAGAUUGAAACUGUAAAAUAUAUGCAACUGUGUGUUAUUUGUAGGAAAUGGUCACUAGAAAGAGCAAAAGAUUAUUCAGGUAUACAGGUUUUUUUUCAUUGUUUAGGAUUUUAACUCAACAGAGGAUUGAGCAUCA
B7: chr5:75599425:75599511:+|3pUTR|ENSG00000122008|msi1_unk|FALSE|overlapping (ssRNA)
RNA: GGGAGUUCUACAGUCCGACGAUCGAAUAGCUUAAUUAAGAACUCACAGACUUUGACAAAGUGGUAACUAGACUUUUAAUUACUAGAUUCUUCAAAUUAGGCUUAAUGCCUGCUAGCAUGCCAAUCCAAUCCCAUGACUGAUGUCAACAGAGGAUUGAGCAUCA
B8: chr2:167954955:167954998:-|3pUTR|ENSG00000198648|msi1_unk|FALSE|overlapping (ssRNA)
RNA: GGGAGUUCUACAGUCCGACGAUCGUUGUAUUUAGAAAUUAAUAUACUUAUAAAAUUAAGAUUUAUUAGCCAAACUUGAAUUCUAGUUUUAAAACUGACUGUGAAUUUUAUUUUUCAUAUAUUUAUGCAUUACACACCUUAGCUCAACAGAGGAUUGAGCAUCA
B9: chrX:85861749:85861850:-|3pUTR|ENSG00000188419|msi1|FALSE|unique (ssRNA)
RNA: GGGAGUUCUACAGUCCGACGAUCCUAAUUUAAAAUUUCAGAAAAUGCUAUUAAAGAAUUUUGAUUCAAGUAUUUAAACUGUUUAGUUAUGCAUGCUUCUUAUUAACCGAAAAUGAUAAUACCAUUUAGUUUAGUGAUCAGUAUCAACAGAGGAUUGAGCAUCA
B10: chr1:235448940:235449205:-|3pUTR|ENSG00000162885|unk|total|mutant (ssRNA)
RNA: GGGAGUUCUACAGUCCGACGAUCAACCGAGAAUUCCAUUAAAACCCGUCUUAUGACAGAUAUUAACUGUGUUCAGAUUUUAUCCGGCCCGCCCGUUUCUUUCUAUUUAAUAUUUAAAUCUUAUCAUGAAAUGCAGUGAUGAGCCAACAGAGGAUUGAGCAUCA
B11: chr2:167954955:167954998:-|3pUTR|ENSG00000198648|msi1_unk|total|mutant (ssRNA)
RNA: B8 RNA with U32C, A33C, U66C, A67C, U83C, A84C, U139C, A140C
B12: chr5:75599425:75599511:+|3pUTR|ENSG00000122008|msi1_unk|total|mutant (ssRNA)
RNA: B7 RNA with U27C, A28C, U68C, A69C, U83C, A84C, U97C, A98C, U113C, A114C
B13: chr1:150220393:150220494:-|3pUTR|ENSG00000143401|msi1_unk|total|mutant (ssRNA)
RNA: GGGAGUUCUACAGUCCGACGAUCAUUGUAUGCCGAGAAAAAUUUUCAUUGACUCCCAUUGUGGAAUUCCCCCGCAAUUUAUUCCGACUUAAUUUUUUAAAUUCAAGCUUACUGUAUCCGUCAUUUUCCGCCCAUAAUUAAAACCAACAGAGGAUUGAGCAUCA
B14: chr1:150220393:150220494:-|3pUTR|ENSG00000143401|msi1_unk|FALSE|overlapping (ssRNA)
RNA: B13 RNA with C32U, C33A, C71U, C72A, C83U, C84A, C117U, C118A, C127U, C128A
B15: chr1:235448940:235449205:-|3pUTR|ENSG00000162885|unk|FALSE|unique (ssRNA)
RNA: B10 RNA with C26U, C27A, C45U, C46A, C83U, C84A, C88U, C89A, C92U, C93A
B16: ENSG00000172071:stop:overlap|stop_codon|ENSG00000172071|stop_codon|NA|stop_codon (ssRNA)
RNA: GGGAGUUCUACAGUCCGACGAUCCAUCGGGAACAAAACAUUCAAGACAGUCCAACAACUCCCAUAGCCCUUUGCCAAGCAAUUAGCCUUAAGUUGUGCUAGCAACCCUAAUAGGUGAUGCAGAUAAUAGCCUACUUCUUAGAACAACAGAGGAUUGAGCAUCA
B17: chr4:140550230:140550341:+|CDS|ENSG00000179387|unk|FALSE|unique (ssRNA)
RNA: GGGAGUUCUACAGUCCGACGAUCGAAUUUGACAAGUUUUGGUUUGAAGAAGAACCAGAAAGCAUUAUGUAUUUCAAUUUGUAUAGAGAGAAGUUUCAUGAAAAGAUUAAAGGACUUUUACUGGAUUGUAAUGUAGCACUUACUCAACAGAGGAUUGAGCAUCA

molecular target: T1, UNK ZnF1-6 (called full-length); assay: nsRBNS (natural sequence RNA bind-n-seq); RBNS binding buffer (assumed for nsRBNS): 25 mM Tris pH 7.5, 150 mM KCl, 3 mM MgCl2, 0.01% Triton X-100, 500 ug/ml BSA, 20 U/ml SUPERase-In, 4 C; UNK is unkempt and MSI1 is Musashi-1; names of the RNAs are library labels; protein concentration not given here; high values mean tight binding

| Binder | binding signal |
| --- | --- |
| B1 | 0.587 enrichment R |
| B2 | 0.493 enrichment R |
| B3 | 0.488 enrichment R |
| B4 | 0.547 enrichment R |
| B5 | 0.507 enrichment R |
| B6 | 3.36 enrichment R |
| B7 | 38.5 enrichment R |
| B8 | 15.2 enrichment R |
| B9 | 2.27 enrichment R |
| B10 | 2.39 enrichment R |
| B11 | 3.43 enrichment R |
| B12 | 0.537 enrichment R |
| B13 | 2.56 enrichment R |
| B14 | 228 enrichment R |
| B15 | 35.6 enrichment R |
| B16 | 1.57 enrichment R |
| B17 | 0.651 enrichment R |
